# Screens deposited in PubChem by National Center for Advancing Translational Sciences (NCATS).
# Rows were chosen to be rich in hits. Some 19% of all compounds tested hit in one or more screens of this group.
# IL1B secr inh – inhibitors of inflammasome signaling (IL-1 beta secretion); THP-1 LPS/ATP IL-1B secretion, AlphaLISA, 16 h; active compounds read low; activity change, % at 57.5 µM; 4.7% of 360,000 active; in the data active means activity change below about -50%; inconclusive means mostly about -30% to -49%
#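 Secreted IL-1B measured by AlphaLISA bead assay after 16 h compound exposure of THP-1 cells; compounds (final up to 57.5 uM) added 1 h before LPS (250 ng/mL) and ATP (1.25 mM) stimulation; lower signal means less secretion.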
# TDP1 block – blocks human tyrosyl-DNA phosphodiesterase 1 | recombinant TDP1, AlphaScreen DNA substrate cleavage | 0.28% of 350,000 active | Q9NUW8 | Potency, µM (doses to about 130 µM), actives largely listed as inhibitors | AID 485290; further: nearly all actives have a fitted effect of over 40% in size
# Target sequence (Q9NUW8 whole entry, looked up): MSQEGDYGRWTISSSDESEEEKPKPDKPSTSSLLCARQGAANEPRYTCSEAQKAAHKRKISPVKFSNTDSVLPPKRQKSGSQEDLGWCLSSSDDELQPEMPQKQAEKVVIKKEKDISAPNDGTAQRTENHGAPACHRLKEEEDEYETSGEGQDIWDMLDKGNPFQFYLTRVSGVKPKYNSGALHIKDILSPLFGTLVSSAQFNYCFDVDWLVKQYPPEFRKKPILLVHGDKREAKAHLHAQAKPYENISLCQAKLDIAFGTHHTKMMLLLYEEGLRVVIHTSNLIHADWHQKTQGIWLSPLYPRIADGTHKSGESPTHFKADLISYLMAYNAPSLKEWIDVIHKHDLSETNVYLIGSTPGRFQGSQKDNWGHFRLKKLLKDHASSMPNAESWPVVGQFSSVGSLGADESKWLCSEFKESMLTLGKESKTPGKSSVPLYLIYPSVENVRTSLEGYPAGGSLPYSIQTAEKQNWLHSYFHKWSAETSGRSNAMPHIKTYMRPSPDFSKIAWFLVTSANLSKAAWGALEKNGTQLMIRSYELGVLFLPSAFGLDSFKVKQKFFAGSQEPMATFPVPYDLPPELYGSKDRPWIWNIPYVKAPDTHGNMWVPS
#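 Compounds were preincubated with Tdp1 (1 nM final) for 15 min at room temperature before substrate (15 nM final) started a 5 min reaction; beads (10 ug/ml final) were then added for 10 min before AlphaScreen detection.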
# TDP1 cell noCPT – qHTS for Inhibitors of human tyrosyl-DNA phosphodiesterase 1 (TDP1): qHTS in cells in absence of CPT; DT40 Tdp1-/- hTDP1 cells, no CPT, ATP luminescence, 48 h; Potency, µM (series often up to 46.2 µM), most hits filed as inhibitors; 15% of 420,000 active; AID 686978, 2013; further: nearly all actives have a fitted effect of over 55% in size
#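 A cellular qHTS used chicken DT40 cells lacking endogenous Tdp1 but carrying stably transfected human TDP1. Compounds were applied without camptothecin, and cell growth kinetics were judged by ATP-dependent luminescence after ≥48 hr.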
# TDP1 cell CPT – DT40-hTDP1 cell growth loss with CPT; chicken DT40 Tdp1-/-;hTDP1 cells + 20 nM CPT, ATP luminescence, 48 h; Potency, µM (doses to about 46.2 µM), hits mostly inhibitors; 12% of 420,000 active; AID 686979; further: nearly all actives have a fitted effect of over 55% in size
#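 Chicken DT40 Tdp1-/- cells stably complemented with human TDP1 were seeded at 400 cells/well in medium containing 20 nM camptothecin, exposed to pin-transferred compounds, and grown at 37 °C for at least 48 hr. Viability was read as ATP luminescence.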
# Giardia killer – kills Giardia lamblia | Giardia lamblia trophozoite viability | 0.15% of 340,000 active | activity change, % at 7.66 µM, hits read low; in the data active means activity change below about -80%; inconclusive means between about -30% and that limit;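 further: parasites exposed to compound for two days anaerobically before the ATP read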
#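 Giardia trophozoites, 100 cells per well, were exposed to compounds for 48 hrs at 37 deg C under anaerobic conditions; viability was then read as ATP content by bioluminescence after 15-30 min at room temperature.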
# ELG1 DNA repair – ELG1-dependent DNA repair inhibition; HEK293T ELG1-luciferase reporter, luminescence, 16 h; DNA damage induced by 5-fluorouridine; Potency, µM (series often up to 46.1 µM), most hits filed as inhibitors; 2.3% of 330,000 active; AID 504467; further: nearly all actives have a fitted effect of over 55% in size
#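 Luminescence from the luciferase reporter, measured 30 min after ONE-Glo reagent at room temperature, was the read-out. Beforehand, 2,000 cells per well were exposed for 16 hr at 37 °C to 5-fluorouridine together with compound or vehicle.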
# Hits are given with their value; . = inactive; ? = inconclusive; / = no result shown; [ ] = dose if it differs, or a comment. Unless noted, the call rests on the fitted dose curve; in most records, active means well fitted curve in the direction sought with a large enough effect; inconclusive means small, poorly fitted or top-dose-only effect, or another doubt; inactive means no such curve, though single readings can be large; an effect the other way counts as inactive or inconclusive.
SMILES,IL1B secr inh,TDP1 block,TDP1 cell noCPT,TDP1 cell CPT,Giardia killer,ELG1 DNA repair
CCOc1ccccc1NS(=O)(=O)c1cc(-c2cnc(C3CC3)o2)ccc1C,/,.,?,.,/,/
Cc1cc(Cl)ccc1OCC(=O)NCCOc1nc(N2CCCCC2)nc(N2CCOCC2)n1,.,.,6.51µM,7.31µM,.,.
COc1ccc(-c2nc3cnc(OC)nc3n(C)c2=O)cc1,/,/,.,.,/,/
COc1ccc(Nc2nc(N)c(C(=O)c3ccc(F)cc3)s2)cc1,.,/,0.58µM,0.73µM,.,?
COc1ccccc1P(=O)(c1ccccc1)c1ccccc1,.,/,.,.,.,?
CCOc1ccccc1NC(=O)c1c(NCc2cccs2)sc2c1CCC(C)C2 (centres undefined),/,.,18.4µM,?,/,/
O=C(Cn1ncc2c3ccccc3n(Cc3ccc(F)cc3)c2c1=O)NC1CCCCCC1,/,.,?,?,/,/
Cc1ccc(S(=O)(=O)N2CCC(c3nnc(-c4cccc(C)c4)o3)CC2)cc1,/,.,3.7µM,3.7µM,/,/
N#CC1=C(N)C(C#N)(C#N)[C@H](c2ccncc2)[C@H]2CC3(CC=C12)OCCO3,.,.,.,?,.,.
CCCCCC1(C)NC(=S)N(c2ccccc2)N1 (centres undefined),.,.,.,.,.,7.3µM
COc1ccccc1C1CN=NC12CCCc1ccccc1C2=O (centres undefined),.,.,?,?,.,.
CC1CCN(c2cc(N3CCC(C)CC3)c([N+](=O)[O-])cc2/C=C(\C#N)c2nn(-c3ccccc3)c(N)c2C#N)CC1,.,.,.,?,.,.
CC(C)(C)c1cnnn1-c1ccc(NC(=O)c2ccc3c(c2)OCO3)cc1,.,.,21µM,?,.,?
CC(C)c1nc2n(n1)C1(CCCCC1)[C@@H]1CCCC[C@@H]1N2,/,.,23µM,?,/,/
CCc1nc2ccccc2c(C(=O)OCC(=O)NCc2ccco2)c1C,.,.,?,?,.,.
CCCOc1ccc(-c2c(C(=O)N/N=C/c3ccncc3)nnn2-c2nonc2N)cc1,-53.8,.,.,.,.,.
O=C(Cn1ncc2c3ccccc3n(Cc3ccccc3F)c2c1=O)NC1CCCCCC1,/,.,14.6µM,7.31µM,/,/
CCSc1nnc(NC(=O)C2CCN(S(=O)(=O)c3ccccc3C(F)(F)F)CC2)s1,.,.,?,.,.,23µM
CCOc1ccccc1C1CC(=O)NC(C)=C1C(=O)OC1CCCCCC1 (centres undefined),/,.[12.3 µM],16µM,21µM,/,/
COC(=O)c1sc(Nc2ccccc2)nc1C,.,.,.,.,.,?
Oc1ccc(C[C@H]2CN([C@@H](Cc3cccc(O)c3)CN3CCC[C@@H]3CN3C(=S)NC[C@@H]3Cc3ccccc3)C(=S)N2CC2CCCCC2)cc1,.,/,2.91µM,3.66µM,/,/
N#C/C(=C/c1cn(-c2ccccc2)nc1-c1cccc(S(=O)(=O)N2CCCC2)c1)C(=O)NCc1ccco1,.,.,12µM,13µM,.,?
CC(=O)Oc1ccc(C(c2ccc(OC(C)=O)cc2)c2ccccn2)cc1,-76.7,.,15µM,?,.,.
O=c1c2cc3c(cc2nc2sc(Nc4cccc([N+](=O)[O-])c4)nn12)OCO3,/,.,.,.,/,/
COc1ccc(CC(=O)Nc2ccc(-c3cn4ccc(C)cc4n3)cc2)cc1,.,.,5.2µM,5.8µM,.,?
COc1ccc(C2N(S(=O)(=O)c3ccccc3)CCN2S(=O)(=O)c2ccc(C)cc2)cc1 (centres undefined),.,.,14µM,16µM,.,.
CCc1nnc(NC(=O)C2Cc3ccccc3CN2S(=O)(=O)CC)s1 (centres undefined),.,.,.,.,.,.
CCCC(=O)N1CCN(c2nc3ccc(Cl)cc3s2)CC1,.,.,?,?,.,?
